Drawing on PubChem BioAssay, this text covers composite z-score for 25 molecules.

In this assay the test system is Fibrinogen (Alexa647-labelled). Briefly: Alexa647-fibrinogen binding to printed small molecules – biochemical, small-molecule microarray, 635/667 nm fluorescence, artefact control for SMM control-protein annotation, profiling panel (AID 1131).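 Also: z-score merges 667 nm fluorescence with per-spot signal-to-noise over triplicate slides.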 Particulars: fibrinogen-A647 binding fluorescence, higher = more signal.
The molecule `CCOC(=O)[C@H](Cc1ccccc1)NC(=O)CCC1CC(OC(=O)NCCc2ccc(F)cc2)CC2(CCCC(COC(=O)NCCOc3ccccc3)O2)O1` (stereo not given in full) showed a composite z-score of 0.855.

In the case of `Cc1ccc(S(=O)(=O)N[C@@H]2COC(=O)CC=C[C@@H](C)[C@H](NS(=O)(=O)c3ccc(C)cc3)COC(=O)[C@H](C)NC(=O)CC=C[C@H]2C)cc1`, the composite z-score is -0.111.

Molecule `CCOC(=O)CCN1C(=O)[C@H]2[C@H]3[C@H](O)[C@H](O)CC(=NOCC(C)C)[C@@H]3CC[C@H]2C1=O` registered a composite z-score of -0.586.

`CC(=O)OC[C@H]1O[C@H](CCON=C(C)CCN2CCCc3nc(C)c(C)cc32)C=C[C@@H]1OC(C)=O` returned a composite z-score of 0.441.

`Cc1cc2c(nc1C)CCCCN2CC(O)CN1CCCc2nc(-c3ccc(Br)cc3)ccc21` (stereo not given): the composite z-score was -0.564.

`CC(C)(C)N1C(=O)[C@H]2[C@@H]3C(=CC[C@H]2C1=O)C(=O)[C@H]1O[C@H]1[C@H]3O` had a composite z-score of -1.06.

Consider `CC(CCN1CCCc2nc(C)c(C)cc21)=NOC[C@@H](C)[C@H](OCc1ccccc1)C(C)C`, for which the composite z-score was -0.9.

With `CON=C(C)CCC(=O)OC[C@H]1O[C@H](C#Cc2ccccc2)C=C[C@@H]1Oc1ccc(C)cc1`, the composite z-score came to 0.354.

For `C[C@@H]1CC[C@@H](C(=O)O)N[C@H]1c1cccc(N2CCOCC2)c1`, the composite z-score turned out to be 0.301.

`O=C1C2=CC[C@H]3C(=O)N(C4CCCCC4)C(=O)[C@H]3[C@H]2[C@H](O)[C@@H]2O[C@H]12` showed a composite z-score of 0.0555.

As to `CCOC(=O)[C@H](Cc1ccccc1)NC(=O)CCC1CC(OC(=O)NCCc2ccc(F)cc2)CC2(CCCC(COC(=O)NCc3cccc(C(F)(F)F)c3)O2)O1` (stereo not given in full), the composite z-score was determined as 0.943.

Turning to `O=C1[C@H]2[C@H]3[C@H](O)[C@H](O)CC(=NO[C@@H]4O[C@H](CO)[C@@H](O)[C@H](O)[C@H]4O)[C@H]3CC[C@H]2C(=O)N1C[C@@H]1CCCO1`, the composite z-score was found to be 0.333.

As for `CC(CCC(=O)OC[C@H]1O[C@H](C#Cc2ccccc2)C=C[C@@H]1Oc1ccc(C)cc1)=NOC[C@@H](C)[C@H](OCc1ccccc1)C(C)C`, the composite z-score was -1.36.

`C[C@@H]1CC[C@H]2C(=O)OC(Cc3ccccc3)CN2[C@H]1c1ccc(Br)cc1` (stereo not given in full): the composite z-score was 0.853.

In turn, `COC(=O)CC=C[C@@H](C)[C@@H](C=NOC[C@@H](O)COCc1ccco1)OC` yielded a composite z-score of -1.2.

`CCc1cc2c(nc1CC)CCN(CCC(C)=NOC[C@@H](C)[C@H](OCc1ccccc1)C(C)C)C2` came in with a composite z-score of -1.69.

For the molecule `O=C1C2=CC[C@H]3C(=O)N(C[C@@H]4CCCO4)C(=O)[C@H]3[C@H]2[C@H](O)[C@@H]2O[C@H]12`, the composite z-score was -0.0182.

Molecule `CCOC(=O)CCN1C(=O)[C@H]2[C@H]3[C@H](O)[C@H](O)CC(=NNC(=O)OCC)[C@H]3CC[C@H]2C1=O` had a composite z-score of -1.05.

Take `COc1ccc2c(c1)O[C@@H](c1cccc(C(F)(F)F)c1)[C@H](O)C2=O`: the composite z-score stood at 0.289.

In turn, `COC(=O)CC=C[C@@H](C)[C@@H](C=NOC(C)CN1CCCCc2nc(C)c(C)cc21)NS(=O)(=O)c1ccc(C)cc1` (stereo not given in full) had a composite z-score of -0.207.

Turning to `CCOC(=O)[C@H](Cc1ccccc1)NC(=O)CCC1CC(OC(=O)NCc2cccc3ccccc23)CC2(CCCC(COC(=O)NCCc3ccccc3OC)O2)O1` (stereo not given in full), the composite z-score turned out to be 0.287.

With `O=C1C=C[C@@H](O)[C@@H]2[C@@H]3C(=O)N(c4cccc(Oc5ccccc5)c4)C(=O)[C@@H]3CC[C@@H]12`, the composite z-score is -0.127.

`O=C1C=C[C@@H](O)[C@@H]2[C@@H]3C(=O)N(Cc4ccccc4)C(=O)[C@@H]3CC[C@@H]12` showed a composite z-score of 0.394.

`COC(=O)[C@H](C)NC(=O)CCC1CC(OC(=O)NCc2ccc3c(c2)OCO3)CC2(CCCC(COC(=O)NCc3ccccc3)O2)O1` (stereo not given in full) came in with a composite z-score of 0.332.

`COc1ccc(COC(=O)NN=C2C[C@@H](O)[C@@H](O)[C@@H]3[C@@H]4C(=O)N(C(C)(C)C)C(=O)[C@@H]4CC[C@@H]23)cc1` came in with a composite z-score of 0.874.
